{
  "source": "PubChem BioAssay (EPA / NIEHS)",
  "note": "Records with an inconclusive call do not appear. Active and inactive are the calls of the source. Rule for the calls: active = hit-call score of the fitted dose curve at least 0.9, where 1 is the maximum; inconclusive = response in the unintended direction; inactive = score below 0.9.",
  "data": [
    {"test_system": "not listed separately", "test": "TOX21_p53_BLA_p5_viability: Viability Assessment in the Tox21 HCT-116 p53 Agonism Beta-lactamase Assay, Phase 5 (AID 2283600)", "in_short": "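Decreased CellTiter-Glo luminescence denotes lost viability. Exposure: 16 h at 37C, 5% CO2, with compounds from DMSO stocks diluted 217-fold in wells of 4000 cells.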", "values": [
      {"smiles": "CC(Oc1ccccc1)C(=O)N[C@@H]1C(=O)N2[C@@H]1SC(C)(C)[C@@H]2C(=O)O", "note": "(some centres not stated)", "outcome": "inactive"},
      {"smiles": "C=CC(=O)[O-].C=CC(=O)[O-].[Zn+2]", "outcome": "inactive"},
      {"smiles": "O=C(O)[C@H](O)c1ccccc1", "outcome": "inactive"},
      {"smiles": "CCOc1cc(N)c(Cl)cc1C(=O)NCC1CN(Cc2ccc(F)cc2)CCO1", "note": "(configuration not stated)", "outcome": "inactive"},
      {"smiles": "CC(C)NCC(O)COc1ccccc1-n1cccc1", "note": "(configuration not stated)", "outcome": "inactive"},
      {"smiles": "O=Nc1ccc(NO)cc1", "outcome": "inactive"},
      {"smiles": "CC(C)(C)c1ccc(C=O)cc1", "outcome": "inactive"},
      {"smiles": "OCC(F)(F)F", "outcome": "inactive"},
      {"smiles": "CC(=NCc1ccccc1)c1ccccc1O", "outcome": "inactive"},
      {"smiles": "Cc1nc(-c2ccc(Cl)cc2)oc1COC(C)(C)C(=O)O", "outcome": "inactive"},
      {"smiles": "Clc1ccc2nsnc2c1NC1=NCCN1", "outcome": "inactive"},
      {"smiles": "C=CCSSSCC=C", "outcome": "inactive"},
      {"smiles": "CN1c2c(nc(N)[nH]c2=O)NCC1CNc1ccc(C(=O)NC(CCC(=O)O)C(=O)O)cc1", "note": "(configuration not stated)", "outcome": "inactive"},
      {"smiles": "C1=C\\CC/C=C\\CC/1", "outcome": "inactive"},
      {"smiles": "CCN(CCCc1ccccc1)CCCc1ccccc1", "outcome": "inactive"},
      {"smiles": "CC(C)C[C@H](NC(=O)[C@@H](Cc1c[nH]c2ccccc12)NC(=O)[C@H](Cc1ccc(O)cc1)NC(=O)[C@H](CO)NC(=O)[C@H](Cc1c[nH]c2ccccc12)NC(=O)[C@H](Cc1cnc[nH]1)NC(=O)[C@@H]1CCC(=O)N1)C(=O)N[C@@H](CCCN=C(N)N)C(=O)N1CCC[C@@H]1C(=O)NCC(N)=O", "outcome": "inactive"}
    ]},
    {"molecular_target": "Cellular tumor antigen p53 (Homo sapiens) (UniProt P04637)", "sequence (P04637 whole entry, looked up)": "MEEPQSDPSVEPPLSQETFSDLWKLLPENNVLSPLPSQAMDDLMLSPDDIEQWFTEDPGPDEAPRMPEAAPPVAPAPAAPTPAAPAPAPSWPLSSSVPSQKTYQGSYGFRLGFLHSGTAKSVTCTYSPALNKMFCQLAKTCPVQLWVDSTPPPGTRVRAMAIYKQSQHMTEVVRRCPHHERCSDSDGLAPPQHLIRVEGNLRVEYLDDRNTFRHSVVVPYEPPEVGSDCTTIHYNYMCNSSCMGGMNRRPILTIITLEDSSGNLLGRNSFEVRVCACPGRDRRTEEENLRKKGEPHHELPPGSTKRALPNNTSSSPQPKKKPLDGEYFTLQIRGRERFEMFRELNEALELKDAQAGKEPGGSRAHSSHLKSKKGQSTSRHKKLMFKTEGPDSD", "test": "TOX21_p53_BLA_p4_ratio: Tox21 HCT-116 p53 Agonism Beta-lactamase Assay, Ratio, Phase 4 (AID 2283601)", "in_short": "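Signal is the blue/green (460nm/530nm) ratio of cleaved versus uncleaved CCF4-AM substrate, read after 2 h substrate loading. Cells were HCT116 carrying the p53-responsive beta-lactamase reporter, dosed 16 h at 37C, 5% CO2; CellTiter-Glo measured in parallel.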", "values": [
      {"smiles": "Cc1ccc(N)cc1[N+](=O)[O-]", "outcome": "inactive"},
      {"smiles": "CC(Oc1ccccc1)C(=O)N[C@@H]1C(=O)N2[C@@H]1SC(C)(C)[C@@H]2C(=O)O", "note": "(some centres not stated)", "outcome": "inactive"},
      {"smiles": "C=CC(=O)[O-].C=CC(=O)[O-].[Zn+2]", "outcome": "inactive"},
      {"smiles": "COc1cc(C(=O)NCCCCCC(=O)O)cc(OC)c1OC", "outcome": "inactive"},
      {"smiles": "OCC(O)CN1CCN(c2ccccc2)CC1", "note": "(configuration not stated)", "outcome": "inactive"},
      {"smiles": "O=C(O)[C@H]1/C(=C/CO)O[C@@H]2CC(=O)N21", "outcome": "inactive"},
      {"smiles": "O=C(O)[C@H](O)c1ccccc1", "outcome": "inactive"},
      {"smiles": "CCOc1cc(N)c(Cl)cc1C(=O)NCC1CN(Cc2ccc(F)cc2)CCO1", "note": "(configuration not stated)", "outcome": "inactive"},
      {"smiles": "CC(C)NCC(O)COc1ccccc1-n1cccc1", "note": "(configuration not stated)", "outcome": "inactive"},
      {"smiles": "O=Nc1ccc(NO)cc1", "outcome": "inactive"},
      {"smiles": "CN1CCN(CCC(=O)N2c3ccccc3Sc3ccc(C(F)(F)F)cc32)CC1", "outcome": "inactive"},
      {"smiles": "CC(C)(C)c1ccc(C=O)cc1", "outcome": "inactive"},
      {"smiles": "NC[C@H]1O[C@H](O[C@H]2[C@H](O[C@@H]3O[C@H](CO)[C@@H](O)[C@H]3O)C(O)[C@H](N)C[C@@H]2N)[C@H](N)[C@@H](O)[C@@H]1O", "note": "(some centres not stated)", "outcome": "inactive"},
      {"smiles": "CC(=NCc1ccccc1)c1ccccc1O", "outcome": "inactive"},
      {"smiles": "Cc1nc(-c2ccc(Cl)cc2)oc1COC(C)(C)C(=O)O", "outcome": "inactive"},
      {"smiles": "O=C(O)Cc1csc(-c2ccc(Cl)cc2)n1", "outcome": "inactive"},
      {"smiles": "CN(C)CC/C=C1\\c2ccccc2COc2ccccc21", "outcome": "inactive"},
      {"smiles": "CCOC(=O)C1=C[C@]2(CC)CCCN3CCc4c(n1c1ccccc41)[C@@H]32", "outcome": "inactive"},
      {"smiles": "NC(=O)c1ccc[n+]([C@@H]2O[C@H](COP(=O)([O-])OP(=O)(O)OC[C@H]3O[C@@H](n4cnc5c(N)ncnc54)[C@H](O)[C@@H]3O)[C@@H](O)[C@H]2O)c1", "outcome": "inactive"},
      {"smiles": "OCC1(CO)COC(C(Cl)(Cl)Cl)OC1", "outcome": "inactive"},
      {"smiles": "Clc1ccc2nsnc2c1NC1=NCCN1", "outcome": "inactive"},
      {"smiles": "CCOc1ccc2ccccc2c1C(=O)N[C@@H]1C(=O)N2[C@@H]1SC(C)(C)[C@@H]2C(=O)O", "outcome": "inactive"},
      {"smiles": "C=CCSSSCC=C", "outcome": "inactive"},
      {"smiles": "CN1c2c(nc(N)[nH]c2=O)NCC1CNc1ccc(C(=O)NC(CCC(=O)O)C(=O)O)cc1", "note": "(configuration not stated)", "outcome": "inactive"},
      {"smiles": "Cc1ccc(C(=O)c2ccc(CC(=O)O)n2C)cc1", "outcome": "inactive"},
      {"smiles": "C1=C\\CC/C=C\\CC/1", "outcome": "inactive"},
      {"smiles": "CN1[C@@H]2CC[C@H]1CC(OC(=O)c1c[nH]c3ccccc13)C2", "note": "(some centres not stated)", "outcome": "inactive"},
      {"smiles": "CC(C)C[C@@H](N)C(=O)O", "outcome": "inactive"},
      {"smiles": "C[N+](C)(C)CC(O)CCl", "note": "(configuration not stated)", "outcome": "inactive"},
      {"smiles": "OCCCCCCCl", "outcome": "inactive"},
      {"smiles": "Nc1ccc(Cl)cc1[N+](=O)[O-]", "outcome": "inactive"},
      {"smiles": "CCc1c(C)[nH]c2c1C(=O)C(CN1CCOCC1)CC2", "note": "(configuration not stated)", "outcome": "inactive"},
      {"smiles": "NC[C@H]1O[C@H](O[C@H]2[C@H](O)[C@@H](O[C@H]3O[C@H](CO)[C@@H](O)[C@H](N)[C@H]3O)[C@H](N)C[C@@H]2N)[C@H](N)[C@@H](O)[C@@H]1O", "outcome": "inactive"},
      {"smiles": "C=CC(=O)OCCOCCOC(=O)C=C", "outcome": "inactive"},
      {"smiles": "CCNC(=O)NCCCOc1cccc(CN2CCCCC2)c1", "outcome": "inactive"},
      {"smiles": "CC(C)C[C@H](NC(=O)[C@@H](Cc1c[nH]c2ccccc12)NC(=O)[C@H](Cc1ccc(O)cc1)NC(=O)[C@H](CO)NC(=O)[C@H](Cc1c[nH]c2ccccc12)NC(=O)[C@H](Cc1cnc[nH]1)NC(=O)[C@@H]1CCC(=O)N1)C(=O)N[C@@H](CCCN=C(N)N)C(=O)N1CCC[C@@H]1C(=O)NCC(N)=O", "outcome": "inactive"}
    ]}
  ]
}
